RBX1-CUL1 inh – human ROC1-CUL1 E3 ligase inhibition; in vitro K48 di-Ub FRET, acceptor:donor ratio, 45 min; 140,000 compounds, 0.6% hits; inhibition, % at 10 µM; in the data active = inhibition above about 25%
Target sequence (P62877 whole entry, looked up): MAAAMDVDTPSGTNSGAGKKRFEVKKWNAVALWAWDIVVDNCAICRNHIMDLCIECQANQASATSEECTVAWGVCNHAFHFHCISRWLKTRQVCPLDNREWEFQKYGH
Target sequence (Q13616 whole entry, looked up): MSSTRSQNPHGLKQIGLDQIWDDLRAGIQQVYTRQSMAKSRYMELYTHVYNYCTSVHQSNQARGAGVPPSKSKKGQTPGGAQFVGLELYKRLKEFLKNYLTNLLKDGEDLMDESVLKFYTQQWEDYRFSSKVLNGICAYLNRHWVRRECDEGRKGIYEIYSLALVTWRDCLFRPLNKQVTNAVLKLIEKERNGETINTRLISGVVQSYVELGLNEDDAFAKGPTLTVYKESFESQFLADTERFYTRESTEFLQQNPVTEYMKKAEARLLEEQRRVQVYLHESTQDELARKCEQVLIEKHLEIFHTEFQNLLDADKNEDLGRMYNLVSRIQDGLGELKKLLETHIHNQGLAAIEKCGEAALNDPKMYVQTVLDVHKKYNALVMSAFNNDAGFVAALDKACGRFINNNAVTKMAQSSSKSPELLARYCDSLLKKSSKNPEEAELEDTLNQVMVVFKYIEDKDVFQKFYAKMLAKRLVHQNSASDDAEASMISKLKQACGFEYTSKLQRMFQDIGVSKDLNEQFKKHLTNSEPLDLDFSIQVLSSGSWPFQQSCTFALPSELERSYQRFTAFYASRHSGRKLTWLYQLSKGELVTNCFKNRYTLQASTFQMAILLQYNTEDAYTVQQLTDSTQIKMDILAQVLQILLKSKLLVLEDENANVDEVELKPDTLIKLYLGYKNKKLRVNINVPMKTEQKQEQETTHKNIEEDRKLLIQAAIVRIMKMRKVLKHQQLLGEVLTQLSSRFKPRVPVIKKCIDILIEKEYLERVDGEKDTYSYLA
The depositor's hits bear a star. Only a selection was taken, and hits are over-represented in it overall.

SMILES | RBX1-CUL1 inh
CCc1cccc(C)c1NS(=O)(=O)c1cc2[nH]c(=O)c(=O)[nH]c2cc1C | 44*
Cc1ccc2nc(Br)c3cc(C)oc3c2c1 | 0
Cc1cc(C)cc(NS(=O)(=O)c2ccc(N)cc2)c1 | -3
CCOC(=O)C1=C(c2ccccc2)N=c2s/c(=C\c3cc(C)[nH]c3C)c(=O)n2C1c1cccs1 (stereo not given) | -3
COc1ccc(-c2nnc(SCc3c(Cl)cccc3Cl)n2N)cc1 | -2
Cc1ccccc1N=C1CC=CC=CC1=O | -14
Cc1c(CC(=O)N(C)C)c2c(n1CCc1ccccc1)CCCC2=O | -2
Cc1ccc(S(=O)(=O)Nc2cc(SCC(=O)O)c(O)c3ccccc23)c(C)c1 | 4
CCCCC1C(=O)c2ccccc2N(CCCC)C1=O (stereo not given) | -4
CC1=NN2C(=N)/C(=C/c3cn(CCOc4ccc(C)cc4C)c4ccccc34)C(=O)N=C2S1 | 9
CCOc1cc(/C=C2\C(=O)NN(c3ccccc3)C2=O)cc(Cl)c1OCCOc1cc(C)ccc1C | 44*
C=CCN1C(=O)C(CSCc2ccccc2)NC1=S (stereo not given) | 0
O=C1C(=O)N(c2nnc(SCc3ccccc3Cl)s2)C(c2ccc(Cl)cc2)C1C(=O)c1cc2ccccc2o1 (stereo not given) | 29*
Cc1ccc(NC(=S)Nc2ccc3nsnc3c2)cc1 | 66*
CN1CCN(c2c([N+](=O)[O-])cc(C(=O)N3CC(=O)Nc4ccccc43)cc2[N+](=O)[O-])CC1 | -9
COc1c(I)cc(I)cc1/C=C1\C(=O)NN(c2ccc(Cl)c(Cl)c2)C1=O | 89*
CCN(CC)c1ccc(/C=C2\C(=O)NN(c3ccc(Cl)c(Cl)c3)C2=O)cc1 | 2
CC(=O)N1c2ccccc2N=C2CC(c3ccc(N(C)C)cc3)CC(=O)C2C1c1ccccc1 (stereo not given) | 5
CCN(CC)CCN=CC1C(=O)N(c2c(Cl)cccc2Cl)c2ccccc21 (stereo not given) | 4
CC(=O)c1c(C)sc2c1ccc1ccccc12 | 1
CN(Cc1cnc(-c2ccccc2)s1)C(=O)Cn1ncc(N(C)C)cc1=O | 5
CCSC1=N/C(=C\c2ccc(C(=O)O)cc2)C(=O)S1 | 3
CCOC(=O)C1=C(C)N=c2s/c(=C\c3ccc(I)cc3)c(=O)n2C1c1ccc(OC)cc1 (stereo not given) | -4
Cc1nc(N)sc1C(=O)N/N=C\c1ccc(O)c([N+](=O)[O-])c1 | 7
CC#CC(=O)N1CCCC1C(=O)Nc1ccccc1-c1ccc(OC)cc1 (stereo not given) | 10
SMILES | RBX1-CUL1 inh
O=C(NCCC1=CCCCC1)c1ccco1 | 4
CCOc1ccc(N2C(=O)/C(=C/c3cc(C)n(C4CCCC4)c3C)C(=O)NC2=S)cc1 | -4
CCOC(=O)c1ccc(-c2ccc(/C=C3/C(=N)N4N=C(c5ccc(C)cc5)SC4=NC3=O)o2)cc1 | 2
CCOC(=O)C1=CN(c2ccc(F)cc2)C=C(C(=O)OCC)C1c1cccc(Cl)c1 | -3
CC(=O)n1c(=O)c2cc3ccccc3cc2c(=O)n1C(C)=O | 6
COc1ccc(N=CC2C(=O)N(c3ccc(C)cc3C)C(=O)c3cc(OC)ccc32)cc1 (stereo not given) | -7
Cc1cccc(-n2ncc(SCc3ccccc3)c(SCc3ccccc3)c2=O)c1 | -4
O=C(N/N=C/c1cc([N+](=O)[O-])ccc1O)c1ccccn1 | -13
O=c1[nH]nc2sc3ccccc3n2c1=O | -3
N=C1/C(=C/c2cccc(Br)c2)C(=O)N=C2SC(C(F)(F)F)=NN12 | -2
Fc1ccc(Nc2nc(Nc3ccc(F)cc3F)nc(N3CCOCC3)n2)cc1 | -4
Nc1ccc(/C=C/c2ccc(Nc3nc(Nc4ccccc4)nc(N4CCOCC4)n3)cc2S(=O)(=O)O)c(S(=O)(=O)O)c1 | 37*
NC(=O)c1sc2nnc(-c3ccco3)c(-c3ccco3)c2c1N | -7
CCCCCCCC1=NN2C(=N)/C(=C/c3ccccc3C)C(=O)N=C2S1 | 2
O=c1ccc(=O)n(-c2ccccc2)[nH]1 | 5
CCNC(=O)N1CCNC(=O)C1CC(=O)Nc1ccc(Cl)cc1 (stereo not given) | 0
C=CCS(=O)(=O)N1CCC(C2CCN(CC(C)C)CC2)C1 (stereo not given) | 13
Cc1cc(C)n(-c2nc(Nc3ccc(OC(F)(F)F)cc3)nc(OCC(F)(F)F)n2)n1 | 4
O=[N+]([O-])c1cc(C=Nc2c(Cl)cc(Cl)c(N=Cc3cc([N+](=O)[O-])c(O)cc3O)c2Cl)c(O)cc1O | 108*
O=[N+]([O-])c1ccc(N=Cc2cc3c(cc2[N+](=O)[O-])OCO3)c(Br)c1 | 7
CCCc1nc2nc(C)c(Cc3ccc(Cl)cc3)c(=O)n2[nH]1 | 3
CCOc1cc(/C=N/NC(=O)c2ccc(Cn3nc(C)c(Br)c3C)cc2)ccc1O | 1
COc1ccccc1C1C2=C(N=c3s/c(=C/c4cccc(OCC(=O)O)c4)c(=O)n31)c1ccccc1CC2 (stereo not given) | 30*
CCOC(=O)C1=C(c2ccccc2)N=c2s/c(=C/c3ccccc3O)c(=O)n2C1c1ccc2c(c1)OCO2 (stereo not given) | 0
Fc1ccc(OCCSc2nc3ccccc3o2)cc1 | 8
SMILES | RBX1-CUL1 inh
CCN1C(=O)/C(=C/c2ccc3c(c2)OCCO3)SC1=S | -3
CC(=O)NC1=NC(=O)/C(=C/c2cc(C)n(-c3cccc(C(=O)O)c3)c2C)S1 | 50*
CCCC1CCc2c(sc(NC(=O)C(F)(F)F)c2C(N)=O)C1 (stereo not given) | -4
COc1cc(/C=N/NC(=O)CNC(=O)COc2ccccc2)ccc1OCC(=O)O | -3
CCN(CC)c1ccc(/C=C2\C(=O)N(c3nnc(C)c(=O)[nH]3)N=C2C)cc1 | 57*
CCC(C)N1C(=O)S/C(=C/c2ccccc2Br)C1=O (stereo not given) | -10
O=C1Oc2ccccc2C(=O)C1C(=O)c1ccccc1 (stereo not given) | -2
CC(=O)c1c(C)oc2ccc(N(C(C)=O)S(=O)(=O)c3ccc(F)cc3)cc12 | 10
COc1cc(C(c2c(C)[nH]n(-c3ccccc3)c2=O)c2c(C)[nH]n(-c3ccccc3)c2=O)ccc1C | -17
COc1cc(/C=C2/C(=O)NN(c3ccccc3)C2=O)cc(Br)c1OC(C)=O | -1
CCCNS(=O)(=O)c1cccc2c(N)cccc12 | 58*
CCOc1ccc(-c2cc(C(=O)O)c3cc(Br)ccc3n2)c(OCC)c1 | -4
Cc1ccc(-c2nc3c(c(SCC(=O)Nc4cccc(C(=O)O)c4)n2)Cc2cccc(C)c2O3)cc1 | 31*
CCOC(=O)c1nn(-c2ccc(C)cc2)c(N=Nc2ccc3c(c2)OCCO3)c1O | -1
COc1ccc(C2C3=C(N=c4s/c(=C/c5ccc(C(C)C)cc5)c(=O)n42)c2ccccc2CC3)cc1 (stereo not given) | 3
CC(=O)Oc1cc2c3ccccc3n(C)c2c2cc(C)c(C)cc12 | 5
CCN1C(=O)S/C(=C/c2ccc(-c3cccc(C(=O)O)c3C)o2)C1=O | 10
CC(C)C(C(=O)O)N1C(=O)/C(=C\c2ccco2)SC1=S (stereo not given) | 102*

Source: PubChem BioAssay
